Structures are written as SMILES. Where “and” joins values, the source holds several entries; their conditions need not be identical. Identical values can stand only once. Compounds without any hit were thinned out: in the full panel of roughly 83,000, 20% have a hit.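 Activity criterion: percent growth below 10, measured after cells in 96-well plates were exposed to a single compound concentration for 48 hours.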 Calls of active or inactive are those of the source.

Common to all, as to test: NCI-60 one-dose screen, 48 h (100 = growth as untreated, 0 = no growth, -100 = all killed)
Common to all, as to settings: 10 µM unless noted

Test [1] concerns NCI-H23 lung.
The test system of test [2] is NCI-H226 lung.
Test [3] concerns NCI-H322M lung.
Test [4] deals with HOP-62 NSCLC.
Test [5] has as its system NCI-H460 lung.
Test [6] concerns HOP-92 NSCLC.
Test [7] has as its system NCI-H522 lung.
Test [8] has as its system A549/ATCC NSCLC.
The test system of test [9] is 786-0 renal.
The subject of test [10] is COLO 205 colon.

`COc1ccc2c(c1)CCNC21C(=O)Nc2c(Br)cc(Br)cc21` (stereo not given): the growth in test [1] was 98.4% (inactive); in [2], 101% (inactive); in test [3], 90.3% (inactive); in test [4], 86.1% (inactive); in test [5], 101% (inactive); in test [6], 93.2% (inactive). Also, the growth in test [7] is 91.6% (inactive); in [8], 99.2% (inactive); in [9] it was 94.8% (inactive); in test [10] it was 112% (inactive).
On to `Cc1ccc(S(=O)(=O)OC[C@@]2(C)CC[C@]3(C)CC[C@]4(C)C(=C3C2)C=C[C@@H]2[C@@]3(C)CCCNC(C)(C)[C@@H]3CC[C@]24C)cc1`, for which the growth is 59.2% (inactive) in test [1]; 66.8% (inactive) in test [2]; 26.9% (inactive) in test [3]; 53.7% (inactive) in [4]; -65.4% (active) in test [5]; 28.6% (inactive) in test [6]. Besides, the growth is -47.1% (active) in [7], -38.2% (active) in test [8], -90.7% (active) in [9] and -78% (active) in [10].
For the compound `Cc1ccc(-c2nc([P+](c3ccccc3)(c3ccccc3)c3ccccc3)c(Nc3ccccc3)o2)cc1`, the growth is -6.49% (active) in [1]; 20.2% (inactive) in [2]; 4.01% (active) in test [3]; -16.4% (active) in test [4]; -45.3% (active) in test [5]; -14.4% (active) in [6]. Further, the growth in test [7] is -33.5% (active); in [8] it was 4.95% (active); in [9], -24.5% (active); in test [10] it was -62.8% (active).
Turning to `CCN(C(=O)N1CCN(c2cc3c(cc2F)c(=O)c(C(=O)O)cn3C2CC2)CC1)c1nc(-c2ccccc2)cs1`, the growth in [1] is 6.27% (active); in test [2], 20.9% (inactive); in test [3], 13.3% (inactive); in test [4], 36% (inactive); in [5], 5.27% (active); in test [6] it was -18.4% (active). Moreover, the growth is -1.7% (active) in [7], 12.4% (inactive) in [8], 14.3% (inactive) in test [9] and 64.1% (inactive) in test [10].
`CCCCSc1ccc2nc(-c3ccc(OCCCN=C(N)N)cc3)cn2c1`: the growth is 63.7% (inactive) in test [1]; 72.3% (inactive) in test [2]; 90.7% (inactive) in [3]; 86.4% (inactive) in test [4]; 43.7% (inactive) in test [5]; 43.1% (inactive) in [6]. The growth was 53.8% (inactive) in test [7], 83.8% (inactive) in [8], 39.4% (inactive) in [9] and 51.1% (inactive) in [10].
`C=CCNC(=O)Cc1c(-c2ccc(OC)cc2)oc2c(OC)c3c(c(OC)c12)OCO3`: the growth in test [1] is 96.2% (inactive); in test [2], 101% (inactive); in test [3], 97.9% (inactive); in test [4], 105% (inactive); in [5], 102% (inactive); in [6], 114% (inactive). For the same compound, the growth in [7] was 92.7% (inactive); in [8], 95.2% (inactive); in test [9], 104% (inactive); in test [10], 117% (inactive).
As to `OCCN1CCN(CC/C=C2\c3ccccc3Sc3ccc(Cl)cc32)CC1`, the growth is 50.7% (inactive) and 82.9% (inactive) in test [1]; 88.2% (inactive) and 110% (inactive) in test [2]; 83.1% (inactive) in test [3]; -34.7% (active) and -66.1% (active) in test [4]; 2.77% (active) and -25% (active) in test [5]; 10.9% (inactive) and -12.9% (active) in [6]. Further, the growth in [7] was 37.9% (inactive) and 13.3% (inactive); in [8], 60% (inactive) and 38.2% (inactive); in [9], 38.6% (inactive); in test [10], -75.6% (active) and -87.3% (active).
Turning to `CC1(Cc2ccccc2)CC2=C(C(=O)O1)C(c1ccccc1)NC(=O)N2` (stereo not given), the growth in test [1] is 100% (inactive); in test [2], 101% (inactive); in [3], 98.6% (inactive); in [4], 97.4% (inactive); in test [5], 110% (inactive); in test [6] it was 77% (inactive). In addition, the growth in test [7] is 95.4% (inactive); in test [8], 112% (inactive); in [9], 100% (inactive); in test [10], 106% (inactive).
For the compound `FC(F)(F)Sc1ccc(/C=C/c2cc(/C=C/c3ccc(SC(F)(F)F)cc3)n(-c3ccccc3)n2)cc1`, the growth in [1] is 103% (inactive); in [2], 89.5% (inactive); in [3], 93.7% (inactive); in test [4], 90.8% (inactive); in test [5], 99.8% (inactive); in test [6], 87.3% (inactive). For the same compound, the growth in test [7] is 89.4% (inactive); in test [8] it was 89.5% (inactive); in test [9] it was 91.8% (inactive); in [10] it was 92.8% (inactive).
For `N=c1c2c(-c3ccccc3)c(-c3ccccc3)oc2ncn1NC(=O)c1cccnc1`, the growth in test [1] was 93.2% (inactive); in [2], 108% (inactive); in [3] it was 98.7% (inactive); in test [4], 102% (inactive); in test [5], 105% (inactive); in test [6] it was 91% (inactive). Also, the growth in test [7] was 95.1% (inactive); in test [8], 103% (inactive); in test [9], 99% (inactive); in [10] it was 115% (inactive).
As to `COC(=O)c1c2c(c(C)[n+]([O-])c1C)C(=O)C(NCCN1CCOCC1)=CC2=O`, the growth in test [1] is 59.7% (inactive); in test [2], 103% (inactive); in test [3] it was 72.5% (inactive); in [4] it was 101% (inactive); in test [5] it was 55.4% (inactive); in [6], 146% (inactive). The growth is 87.5% (inactive) in test [7], 91.3% (inactive) in [8], 89.9% (inactive) in test [9] and 6.73% (active) in test [10].
For `O=C1OCC2=C1C(c1cccc(C(F)(F)F)c1)c1cc3c(cc1N2CCO)OCCO3` (stereo not given), the growth in test [1] is 28.5% (inactive); in test [2], 52.3% (inactive); in test [3], 51.3% (inactive); in test [4], 23.5% (inactive); in test [5] it was 7.21% (active); in test [6], 63.3% (inactive). The growth in [7] was 7.2% (active); in test [8], 16.3% (inactive); in test [9], 25.5% (inactive); in [10], -17.7% (active).
